# About 8,800 targets were measured; listed, in parts, are those with a hit and a random draw of the rest. About 0.5% of all pairs of compound and target were hits. Unmarked numbers belong to inactive results.
# Tests used:
# Assay in all cases: log2 fold change, soluble protein after heating vs DMSO (PISA); higher = thermal stabilisation; K562 lysate, 10 uM; active = over 0.2 and 3.5 SD of the protein, either way, in both replicates (recomputed)
# [1] = compound: Cc1nc(Nc2ncc(C(=O)Nc3c(C)cccc3Cl)s2)cc(N2CCN(CCO)CC2)n1 [dasatinib]
# Summary of the method: (§1)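 Following dounce homogenisation of K562 pellets in PBS pH 7.4 with 1 mM MgCl2, crude extract at 1 mg/mL protein was incubated for 30 min with 10 μM compound. Aliquots were then heated for 3 min over 48°C-58°C and pooled, NP-40 was added to 0.5% at 4°C, and soluble protein was recovered as the supernatant at 21,000xg for 90 min. Channel-sum-equalised TMTpro 16plex LC-MS/MS quantified this protein. Each value, from duplicates, is a log-two fold change in thermal stability relative to solvent controls.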
# [2] = compound: Cn1cc(-c2ccc3c(c2)CCN3C(=O)Cc2cccc(C(F)(F)F)c2)c2c(N)ncnc21
# Summary of the method: as §1
# [3] = compound: Cn1cc(CNCC2CCN(c3ncc(C(=O)NO)cn3)CC2)c2ccccc21 [quisinostat]
# Summary of the method: as §1
# [4] = compound: NC(=O)Nc1cc(-c2cccc(F)c2)sc1C(=O)N[C@H]1CCCNC1
# Summary of the method: as §1
# [5] = compound: NC(=O)c1cnc(N[C@@H]2CCCC[C@@H]2N)nc1Nc1cccc(-n2nccn2)c1
# Summary of the method: as §1
# [6] = compound: NC1(c2ccc(-c3nc4ccn5c(=O)[nH]nc5c4cc3-c3ccccc3)cc2)CCC1
# Summary of the method: as §1
# [7] = compound: NCC(=O)Nc1ccc(-n2nc(C(F)(F)F)cc2-c2ccc3c(ccc4ccccc43)c2)cc1
# Summary of the method: as §1
# [8] = compound: O=C(CCCCCCC(=O)Nc1ccccc1)NO [vorinostat]
# Summary of the method: as §1
# [9] = compound: O=C(O)c1ccc2c(c1)nc(Nc1cccc(Cl)c1)c1ccncc12 [silmitasertib]
# Summary of the method: as §1
# [10] = compound: O=C1NC(=O)C(c2cnc3ccccn23)=C1c1cn2c3c(cc(F)cc13)CN(C(=O)N1CCCCC1)CC2
# Summary of the method: as §1
# [11] = compound: c1cn2cc(-c3ccc4cn[nH]c4c3)nc(Nc3ccc(N4CCOCC4)cc3)c2n1 [entospletinib]
# Summary of the method: as §1
# [12] = compound: Cc1cn(-c2cc(NC(=O)c3ccc(C)c(Nc4nccc(-c5cccnc5)n4)c3)cc(C(F)(F)F)c2)cn1 [nilotinib]
# Summary of the method: as §1
# [13] = compound: Cc1nc(Nc2n[nH]c3c2CN(C(=O)N[C@H](CN(C)C)c2ccccc2)C3(C)C)c2sccc2n1
# Summary of the method: as §1
# [14] = compound: Cc1ncc(-c2ccnc(Nc3ccc(S(C)(=O)=O)cc3)n2)n1C(C)C
# Summary of the method: as §1
# [15] = compound: Cn1cncc1[C@@](N)(c1ccc(Cl)cc1)c1ccc2c(c1)c(-c1cccc(Cl)c1)cc(=O)n2C [tipifarnib]
# Summary of the method: as §1
# Chain of UniProt Q8IWV2 (Q8IWV2 whole entry, looked up): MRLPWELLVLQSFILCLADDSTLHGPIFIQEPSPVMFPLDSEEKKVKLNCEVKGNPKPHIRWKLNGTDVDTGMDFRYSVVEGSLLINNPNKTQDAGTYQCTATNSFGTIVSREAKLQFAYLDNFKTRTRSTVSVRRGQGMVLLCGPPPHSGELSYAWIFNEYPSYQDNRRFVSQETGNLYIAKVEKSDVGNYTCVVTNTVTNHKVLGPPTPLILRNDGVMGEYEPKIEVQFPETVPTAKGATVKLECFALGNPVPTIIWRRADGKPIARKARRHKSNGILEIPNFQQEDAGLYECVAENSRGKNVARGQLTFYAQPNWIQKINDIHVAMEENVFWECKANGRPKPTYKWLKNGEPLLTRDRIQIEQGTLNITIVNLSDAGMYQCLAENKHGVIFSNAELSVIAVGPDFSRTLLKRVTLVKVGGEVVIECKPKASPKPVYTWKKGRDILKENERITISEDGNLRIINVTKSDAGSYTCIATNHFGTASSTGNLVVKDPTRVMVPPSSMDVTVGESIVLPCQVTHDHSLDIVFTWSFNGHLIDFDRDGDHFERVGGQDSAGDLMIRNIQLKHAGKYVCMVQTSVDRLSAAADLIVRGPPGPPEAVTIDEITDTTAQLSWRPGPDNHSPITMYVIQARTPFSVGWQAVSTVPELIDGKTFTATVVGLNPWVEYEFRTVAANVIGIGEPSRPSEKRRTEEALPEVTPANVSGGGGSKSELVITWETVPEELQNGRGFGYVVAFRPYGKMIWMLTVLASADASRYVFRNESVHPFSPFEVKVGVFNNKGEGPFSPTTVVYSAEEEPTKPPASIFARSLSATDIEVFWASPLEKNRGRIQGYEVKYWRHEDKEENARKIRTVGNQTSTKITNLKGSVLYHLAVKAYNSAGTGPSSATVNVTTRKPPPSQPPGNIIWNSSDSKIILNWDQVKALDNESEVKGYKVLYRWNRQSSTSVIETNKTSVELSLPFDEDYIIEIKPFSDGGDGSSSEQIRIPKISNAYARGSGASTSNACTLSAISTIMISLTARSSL
# Chain of UniProt Q7Z460 (Q7Z460 whole entry, looked up): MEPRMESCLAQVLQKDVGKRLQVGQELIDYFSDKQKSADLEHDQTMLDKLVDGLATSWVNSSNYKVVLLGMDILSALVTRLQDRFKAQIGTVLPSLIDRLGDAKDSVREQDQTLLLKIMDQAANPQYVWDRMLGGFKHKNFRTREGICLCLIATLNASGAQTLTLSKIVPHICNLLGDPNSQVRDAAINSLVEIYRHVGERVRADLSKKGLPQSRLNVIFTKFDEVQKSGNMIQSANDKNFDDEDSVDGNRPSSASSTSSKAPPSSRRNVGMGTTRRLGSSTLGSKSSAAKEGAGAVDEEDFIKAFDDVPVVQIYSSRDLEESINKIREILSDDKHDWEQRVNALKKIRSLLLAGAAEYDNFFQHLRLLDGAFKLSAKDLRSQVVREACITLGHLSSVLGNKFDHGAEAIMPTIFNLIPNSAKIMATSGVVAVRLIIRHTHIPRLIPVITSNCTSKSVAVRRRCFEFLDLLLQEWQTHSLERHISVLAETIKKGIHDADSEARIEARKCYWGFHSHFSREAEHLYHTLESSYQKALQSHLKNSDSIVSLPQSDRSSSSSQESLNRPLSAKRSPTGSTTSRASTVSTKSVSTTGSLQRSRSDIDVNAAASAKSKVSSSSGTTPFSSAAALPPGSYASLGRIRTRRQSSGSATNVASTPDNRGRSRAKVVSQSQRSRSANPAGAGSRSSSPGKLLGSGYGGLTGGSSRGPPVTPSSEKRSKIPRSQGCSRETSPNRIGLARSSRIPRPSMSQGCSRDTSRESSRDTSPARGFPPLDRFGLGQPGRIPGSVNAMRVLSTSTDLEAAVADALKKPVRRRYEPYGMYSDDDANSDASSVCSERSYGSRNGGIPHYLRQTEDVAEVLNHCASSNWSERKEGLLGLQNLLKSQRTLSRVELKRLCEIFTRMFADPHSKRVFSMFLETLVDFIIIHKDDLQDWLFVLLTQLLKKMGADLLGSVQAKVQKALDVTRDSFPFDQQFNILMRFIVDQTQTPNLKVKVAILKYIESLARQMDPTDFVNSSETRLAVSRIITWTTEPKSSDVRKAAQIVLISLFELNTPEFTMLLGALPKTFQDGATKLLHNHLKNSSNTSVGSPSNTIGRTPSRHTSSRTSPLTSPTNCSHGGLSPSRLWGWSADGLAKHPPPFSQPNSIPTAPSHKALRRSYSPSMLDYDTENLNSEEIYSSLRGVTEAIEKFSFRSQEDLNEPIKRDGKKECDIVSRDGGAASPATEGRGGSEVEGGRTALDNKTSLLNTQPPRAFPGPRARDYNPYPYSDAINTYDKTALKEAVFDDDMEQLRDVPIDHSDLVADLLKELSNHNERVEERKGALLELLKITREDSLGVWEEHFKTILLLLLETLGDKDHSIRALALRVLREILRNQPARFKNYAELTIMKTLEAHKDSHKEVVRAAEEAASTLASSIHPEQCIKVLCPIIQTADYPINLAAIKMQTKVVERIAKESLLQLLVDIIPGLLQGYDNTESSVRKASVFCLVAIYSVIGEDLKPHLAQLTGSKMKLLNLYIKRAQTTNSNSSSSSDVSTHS
# Chain of UniProt O94760 (O94760 whole entry, looked up): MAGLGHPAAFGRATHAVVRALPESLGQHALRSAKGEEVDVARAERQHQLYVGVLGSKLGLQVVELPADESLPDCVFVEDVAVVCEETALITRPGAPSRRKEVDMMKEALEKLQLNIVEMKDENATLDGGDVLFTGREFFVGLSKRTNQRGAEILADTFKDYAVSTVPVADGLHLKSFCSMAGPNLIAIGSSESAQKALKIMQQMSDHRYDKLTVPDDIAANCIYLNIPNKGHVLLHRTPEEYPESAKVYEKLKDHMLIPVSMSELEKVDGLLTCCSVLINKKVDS
# Chain of UniProt O75534 (O75534 whole entry, looked up): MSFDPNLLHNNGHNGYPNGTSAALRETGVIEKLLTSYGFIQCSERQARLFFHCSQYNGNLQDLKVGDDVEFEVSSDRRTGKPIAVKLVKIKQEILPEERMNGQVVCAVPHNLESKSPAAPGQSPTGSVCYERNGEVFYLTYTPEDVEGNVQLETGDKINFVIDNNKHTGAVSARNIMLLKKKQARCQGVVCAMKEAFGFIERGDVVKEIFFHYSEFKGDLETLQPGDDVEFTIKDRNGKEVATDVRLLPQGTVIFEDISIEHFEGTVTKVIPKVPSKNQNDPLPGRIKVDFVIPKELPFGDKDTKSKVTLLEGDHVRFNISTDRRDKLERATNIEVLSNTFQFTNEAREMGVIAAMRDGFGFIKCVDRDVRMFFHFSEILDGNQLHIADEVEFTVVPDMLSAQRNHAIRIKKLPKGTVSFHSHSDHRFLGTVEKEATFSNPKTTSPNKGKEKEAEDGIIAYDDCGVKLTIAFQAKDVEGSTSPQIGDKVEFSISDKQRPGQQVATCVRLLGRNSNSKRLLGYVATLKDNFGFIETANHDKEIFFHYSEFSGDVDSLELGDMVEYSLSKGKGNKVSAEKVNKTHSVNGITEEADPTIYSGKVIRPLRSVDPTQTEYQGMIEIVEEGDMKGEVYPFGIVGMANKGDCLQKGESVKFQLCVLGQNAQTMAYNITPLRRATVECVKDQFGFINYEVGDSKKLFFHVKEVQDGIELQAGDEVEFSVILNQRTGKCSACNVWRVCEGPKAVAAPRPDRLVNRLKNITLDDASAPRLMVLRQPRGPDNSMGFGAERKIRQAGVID
# Chain of UniProt Q96SQ9 (Q96SQ9 whole entry, looked up): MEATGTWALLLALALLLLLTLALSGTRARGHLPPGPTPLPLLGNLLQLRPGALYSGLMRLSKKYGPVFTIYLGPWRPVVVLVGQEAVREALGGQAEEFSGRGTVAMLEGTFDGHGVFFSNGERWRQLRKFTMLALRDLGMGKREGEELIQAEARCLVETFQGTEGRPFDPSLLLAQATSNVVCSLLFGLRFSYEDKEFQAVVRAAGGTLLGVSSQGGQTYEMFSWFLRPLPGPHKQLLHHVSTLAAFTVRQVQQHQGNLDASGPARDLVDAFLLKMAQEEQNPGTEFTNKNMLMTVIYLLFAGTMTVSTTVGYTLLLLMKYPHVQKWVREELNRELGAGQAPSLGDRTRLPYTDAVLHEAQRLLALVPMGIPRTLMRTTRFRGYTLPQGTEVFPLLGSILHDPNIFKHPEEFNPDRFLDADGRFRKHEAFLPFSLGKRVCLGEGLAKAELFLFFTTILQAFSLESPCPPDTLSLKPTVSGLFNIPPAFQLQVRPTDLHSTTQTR
# Chain of UniProt Q5D0E6 (Q5D0E6 whole entry, looked up): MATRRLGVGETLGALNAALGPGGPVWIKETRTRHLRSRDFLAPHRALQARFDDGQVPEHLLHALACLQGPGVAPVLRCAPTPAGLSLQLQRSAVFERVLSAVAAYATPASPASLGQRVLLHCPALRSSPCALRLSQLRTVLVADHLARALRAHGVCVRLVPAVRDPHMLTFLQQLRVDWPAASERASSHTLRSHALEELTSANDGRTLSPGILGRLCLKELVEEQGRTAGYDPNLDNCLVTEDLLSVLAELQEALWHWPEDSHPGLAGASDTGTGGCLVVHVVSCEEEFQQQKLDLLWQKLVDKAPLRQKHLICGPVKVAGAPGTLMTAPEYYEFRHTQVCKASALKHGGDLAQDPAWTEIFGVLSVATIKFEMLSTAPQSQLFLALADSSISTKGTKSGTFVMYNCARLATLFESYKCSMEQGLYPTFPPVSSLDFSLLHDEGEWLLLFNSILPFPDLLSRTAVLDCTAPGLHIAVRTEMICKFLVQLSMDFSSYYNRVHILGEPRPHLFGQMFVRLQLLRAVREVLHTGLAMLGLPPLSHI
# Chain of UniProt Q9UJA2 (Q9UJA2 whole entry, looked up): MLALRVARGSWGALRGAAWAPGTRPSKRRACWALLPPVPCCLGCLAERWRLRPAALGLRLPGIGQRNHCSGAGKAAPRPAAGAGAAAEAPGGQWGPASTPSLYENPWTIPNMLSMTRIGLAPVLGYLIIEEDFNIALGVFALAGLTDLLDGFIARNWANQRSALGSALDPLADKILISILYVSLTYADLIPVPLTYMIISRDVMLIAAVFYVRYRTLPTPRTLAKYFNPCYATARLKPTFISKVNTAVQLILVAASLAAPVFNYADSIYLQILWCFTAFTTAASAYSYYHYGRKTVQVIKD
# Chain of UniProt Q8WXC6 (Q8WXC6 whole entry, looked up): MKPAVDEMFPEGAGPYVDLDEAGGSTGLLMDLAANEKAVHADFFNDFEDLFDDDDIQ
Target,log2 fold change [1],log2 fold change [2],log2 fold change [3],log2 fold change [4],log2 fold change [5],log2 fold change [6],log2 fold change [7],log2 fold change [8],log2 fold change [9],log2 fold change [10],log2 fold change [11],log2 fold change [12],log2 fold change [13],log2 fold change [14],log2 fold change [15]
CNNM2 (UniProt Q9H8M5),-0.021,-0.044,0.217,-0.077,-0.001,-0.006,0.001,0.068,0.065,0.051,-0.073,,,,
CSRP2 (UniProt Q16527),,,-0.012,0.068,,,,,,0.016,-0.132,,,,
DPY19L3 (UniProt Q6ZPD9),,,-0.103,0.034,0.045,-0.683 (active),-0.085,0.219,0.108,0.035,-0.024,,,,
CHMP4A (UniProt H0YIN6),0.294,-0.06,-0.502,0.041,0.066,,,,,0.287,,,,,
CLASP1 isoform 4 (UniProt Q7Z460),,,,,,0.111,-0.214,0.167,0.06,,,-0.113,0.126,0.09,-0.301
"CSNK2A1, A0A2R8Y4D6",,,,,0.085,,,,,,,,,,
CXCL14 (UniProt O95715),,,,,,,0.24,,,,0.033,,,,
DLGAP5 isoform 3 (UniProt Q15398),0.017,0.18,,,,,,,,,,,,,
DDR1 isoform 5 (UniProt Q08345),0.083,0.103,0.045,-0.054,,,,,,-0.026,-0.153,0.036,0.013,-0.216,-0.012
DDAH1 (UniProt O94760),-0.244,0.174,-0.013,-0.003,-0.034,-0.016,-0.076,0.07,-0.035,0.017,-0.014,,,,
CYP2S1 isoform 2 (UniProt Q96SQ9),0.116,0.093,0.014,-0.135,0.054,-0.056,0.014,0.067,-0.027,-0.025,0.055,,,,
"CLIP1, A0A3B3ITA2",,,-0.169,0.017,,,0.136,,,0.068,,,,,
DNAH5 (UniProt Q8TE73),-0.072,-0.156,,,-0.073,-0.049,0.008,0.113,-0.179,,,-0.029,-0.036,-0.013,-0.128
CRLS1 (UniProt Q9UJA2),,,-0.122,0.066,-0.018,-0.067,,-0.572 (active),0.172,0.036,,0.1,-0.096,-0.143,-0.01
CLASP2 (UniProt O75122),,,-0.135,-0.058,0.205,,0.052,,,0.194,-0.073,0.013,-0.14,-0.061,-0.242
CSAD isoform 3 (UniProt Q9Y600),,,-0.035,-0.001,,-0.153,,0.031,0.075,0.039,,,,,
CPLX1 (UniProt O14810),1.05 (active),-0.134,,,0.178,,0,,,,0.119,,,,
CSDE1 isoform 3 (UniProt O75534),,,0.022,-0.085,-0.021,,,,,-0.1,,0.064,-0.135,0.016,-0.02

Target,log2 fold change [1],log2 fold change [2],log2 fold change [3],log2 fold change [4],log2 fold change [5],log2 fold change [6],log2 fold change [7],log2 fold change [8],log2 fold change [9],log2 fold change [10],log2 fold change [11],log2 fold change [12],log2 fold change [13],log2 fold change [14],log2 fold change [15]
CNOT2 (UniProt F8VRS8),,,,,,-0.122,,-0.056,0.152,,,,,,
CUX1 isoform 2 (UniProt Q13948),0.001,0.101,0.072,-0.026,-0.073,0.012,-0.102,0.101,0.086,0.676,-0.077,,,,
COL6A3 (UniProt P12111),0.032,-0.055,0.123,0,,-0.155,,0.273,0.002,-0.093,,0.05,0.151,0.02,-0.009
DAZAP1 (UniProt K7EQ02),,,,,,,,,,,,-0.221,0.096,0.119,-0.039
CNK3/IPCEF1 isoform 2 (UniProt G9CGD6),-0.131,0.002,,,,0.168,-0.02,-0.279,0.06,,0.008,,,,
CNOT4 isoform 9 (UniProt O95628),-0.062,-0.052,0.17,-0.058,0.081,-0.024,0.036,0.098,0.044,-0.031,0.009,,,,
DALRD3 (UniProt Q5D0E6),,,,,-0.03,0.207,-0.17,-0.895 (active),0.074,,-0.046,,,,
CYP4V2 (UniProt Q6ZWL3),-0.041,0.049,0.103,-0.026,-0.101,-0.033,,0.055,-0.038,0.034,,,,,
CSNK1A1 isoform 3 (UniProt P48729),0.048,-0.183,,,,,,,,,,,,,
CNTN4 (UniProt Q8IWV2),,,-0.561 (active),0.151,0.072,-0.024,0.173,-0.026,-0.09,0.274,0.06,0.127,-0.06,0.306,-0.006
DESI2 (UniProt Q9BSY9),,,,,,,0.155,,,,0.116,,,,
DHX32 (UniProt Q7L7V1),,,-0.015,0.142,,0.108,-0.044,-0.351,0.028,0.097,-0.002,-0.025,-0.027,-0.044,-0.061
CSNK1G3 isoform 4 (UniProt Q9Y6M4),,,,,0.083,,,,,,,,,,
DDX4 (UniProt Q9NQI0),0.014,0.076,,,0.062,0.059,0.019,-0.213,0.101,,0.011,-0.108,0.043,-0.085,0.028
DIAPH1 (UniProt H9KV28),,,-0.093,-0.001,0.05,0.111,-0.002,0.087,0.084,-0.083,-0.113,-0.027,-0.122,0.053,-0.051
COPS9 (UniProt Q8WXC6),,,,,-0.074,0.214,,0.341,-0.139,,,,,,
COL12A1 (UniProt Q99715),-0.097,0.198,-0.056,0.166,0.827,-0.154,0.29,0.037,-0.079,0.908,-0.036,,,,

# Reference: the supplement of paper PMC10849652
